# Results filed as inconclusive are left out. A call without a number means that no potency is given here. Activity calls are given as the source filed them. Calls follow the shape of the dose curve; as a rule, active = well fitted curve in the direction sought with a large enough effect; inconclusive = small, poorly fitted or top-dose-only effect, or another doubt; inactive = no such curve, though single readings can be large; an effect the other way counts as inactive or inconclusive.
# Tests used:
# [1] = P-glycoprotein substrates identified in KB-3-1 adenocarcinoma cell line, qHTS therapeutic library screen (AID 1346986); also: nearly all actives have a fitted effect of over 60% in size
# Summary of the method: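 72 h cell-killing screen, 500 cells/well, CellTiter-Glo luminescence. Paired lines KB-3-1/KB-8-5-11; P-gp dependence checked by tariquidar co-treatment and HEK-293 MDR-19 versus empty-vector cells.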
# [2] = P-glycoprotein substrates identified in KB-8-5-11 adenocarcinoma cell line, qHTS therapeutic library screen (AID 1346987); also: nearly all actives have a fitted effect of over 65% in size; also: potency is read from the fitted curve at half-maximal effect
# Summary of the method: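 Luminescence from CellTiter-Glo, read 5 min after addition, quantified survival of KB-8-5-11 (P-gp-overexpressing) cells exposed to compounds for 72 h. AC50 was derived from concentration-response curves.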
structure (smiles),measurement,setting,value
CC12CCC(=O)C=C1C(O)CC1C2C(O)CC2(C)C1CC[C@]2(O)C(=O)CO (some centres not stated),outcome,[1],inactive [at 9.29 µM]
same,outcome,[2],inactive [at 9.29 µM]
CC1=CC(=O)CC(C)(C)[C@H]1/C=C/C(CO)O[C@@H]1O[C@H](CO)[C@@H](O)[C@H](O)[C@H]1O (some centres not stated),Potency,[1],inactive
same,Potency,[2],inactive
COc1ccc(C2COc3cc(O)ccc3C2)c(O)c1 (configuration not stated),Potency,[2],inactive
CCOCc1nc2c(N)nc3ccccc3c2n1CC(C)(C)O,Potency,[2],inactive
CC1=CC(=O)C2(OC3OC(C)C(O)C(OC(=O)/C=C/c4ccccc4)C3O)C=COC(OC3OC(CO)C(O)C(O)C3O)C12 (configuration not stated),Potency,[2],inactive
CO[C@H]1/C=C\O[C@@]2(C)Oc3c(C)c(O)c4c(O)c(c5c(nc6cc(C)ccn65)c4c3C2=O)NC(=O)/C(C)=C\C=C/[C@H](C)[C@H](O)[C@@H](C)[C@@H](O)[C@@H](C)[C@H](OC(C)=O)[C@@H]1C,Potency,[2],inactive
COc1c2c(c(C)c3c1C(=O)OC3)OC1(C)CC(O)C34OC(OC)(CC(OC(C)=O)C3(C)C1C2)OC4(C)C (configuration not stated),Potency,[2],inactive
O=C(c1ccccc1)c1ccc2nc(NC(=O)c3csc(C4CCN(c5ncnc6ccsc56)CC4)n3)[nH]c2c1,Potency,[2],5.8 µM (active)
C[C@@H]1CCC/C=C/[C@H]2CC(=O)C[C@@H]2[C@@H](O)/C=C/C(=O)O1,Potency,[2],inactive
O=C(Nc1ccc(S(=O)(=O)C(F)(F)F)cc1)C1=CCN(c2ncccc2C(F)(F)F)CC1,Potency,[2],14.6 µM (active)

# Reference: PubChem BioAssay (NCATS)
